CYP2C9 activ: human CYP2C9 activators, primary screen, biochemical, luminescence; recombinant CYP2C9, luciferin-H conversion; active compounds read high; factor 1 = untreated enzyme, 0 = blocked; activation factor at 5 µM; 96,000 tested, 1.4% active; AID 1024, 2008;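 active = activation factor of 2 or more for CYP2C9 at a 5 µM dose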;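 note: 0 = sulfaphenazole-blocked wells and 1 = vehicle-only wells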
CYP2C19 inhib: blockers of cytochrome P450 2C19 activity – biochemical, luminescence, ADME assay, primary screen; P33261; inhibition, % at 5 µM; CYP2C19 Supersomes, luciferin-H EGE luminescence, 30 min; AID 778, 2007; 96,000 tested, 21% active;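 active = CYP2C19 inhibition above a set limit at 5 µM in the primary screen, cut at about 50% in these data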;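 note: plate controls were negative control wells for no effect and 2.5 mM tranylcypromine positive control for full effect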
sEH inhibitor: soluble epoxide hydrolase inhibitors, primary screen, biochemical, human sEH | Bifunctional epoxide hydrolase 2 (Homo sapiens), P34913 | recombinant human sEH enzymatic activity assay | inhibition, % at 2 µM | 91,000 tested, 0.34% active | AID 707, 2007; in the data active = inhibition above about 80%
sEH activator: soluble epoxide hydrolase activators, primary screen, biochemical, human sEH; Bifunctional epoxide hydrolase 2 (Homo sapiens), P34913; AID 717, 2007; purified human sEH enzymatic activity, activator screen; 91,000 tested, 0.04% active; activation, % at 2 µM; in the data active = activation above about 37%
CYP2C19 act: human CYP2C19 activators, primary screen, biochemical, luminescence; Cytochrome P450 2C19 (Homo sapiens), P33261; 96,000 tested, under 10 active; activation factor at 5 µM; recombinant CYP2C19, luciferin-H EGE luminescence; active compounds read high; 0 = fully inhibited enzyme, 1 = untreated enzyme;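 active = activation factor of at least 2 at 5 µM in the primary screen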;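 note: 0 = wells with 2.5 mM tranylcypromine and 1 = vehicle-only wells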
CYP2C9 inhib: blockers of cytochrome P450 2C9 activity – biochemical, luminescence, ADME assay, primary screen | inhibition, % at 5 µM | P11712 | CYP2C9 Supersomes, luciferin-H conversion | AID 777, 2007 | 96,000 tested, 20% active;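 active = blocking of liver enzyme CYP2C9 beyond about 50% at 5 µM, limit read from the data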
* marks the source's active call; other numbers are inactive results; / = not tested or not shown. Compounds with a hit are over-represented: about 27% of the library has one in this group of screens.

SMILES	CYP2C9 activ	CYP2C19 inhib	sEH inhibitor	sEH activator	CYP2C19 act	CYP2C9 inhib
CCN(CC)Cc1c(CC(C)C)oc(C)c1C(=O)O	1.2	-9	-1	2	1.1	-16
COc1ccc(OC)c(NC(=O)C2COc3ccccc3O2)c1 (stereo unspecified)	0.8	67*	19	-19	0.3	16
COc1cccc(C2CC(c3ccc(Cl)cc3Cl)Nc3nc(N)nn32)c1 (stereo unspecified)	0.5	67*	12	-11	0.3	54*
COC(=O)CN(c1ccc(C)c(Cl)c1)S(C)(=O)=O	1.1	54*	-19	18	0.5	-9
CCN(CC)S(=O)(=O)c1ccc(NC(=O)C(C)N(c2ccccc2)S(C)(=O)=O)cc1 (stereo unspecified)	/	/	0	1	/	/
Cc1cccc(C)c1OC(=O)CN(c1ccc(Cl)cc1)S(C)(=O)=O	0.8	-1	/	/	1	15
Cc1ccc(S(=O)(=O)N2CCN(S(=O)(=O)c3ccc(C)cc3)C3OCCOC32)cc1 (stereo unspecified)	1	-14	0	0	1.1	-2
Cc1ccc(-n2c(C)c3c(C)nnc(C)c3c2C)cc1	1.1	58*	/	/	0.4	-14
CCCCN(C)S(=O)(=O)c1ccc(C(=O)Nc2nnc(CSC)o2)cc1	0.2	4	6	-6	1	85*
CCOC(=O)C(NCCCO)c1ccccc1 (stereo unspecified)	1	6	/	/	0.9	5
COC(=O)C1(C)NC(c2ccco2)C2C(=O)N(c3ccc(C)cc3)C(=O)C21 (stereo unspecified)	1	1	13	-11	1	2
CCCC(c1nnnn1CCOC)N1CCN(C(=O)c2ccco2)CC1 (stereo unspecified)	0.6	50*	-7	8	0.5	44
C/C(=N\n1nnnc1Nc1ccccc1)c1ccc(N)cc1	0.8	27	2	-2	0.7	21
O=C(CCS(=O)(=O)c1cccc2nsnc12)NC1CCCCC1	1.2	25	5	-8	0.8	-18
CCc1ccc(C2C(C#N)=C(N)SC(N)=C2C#N)cc1	0.6	31	9	-8	0.7	44
O=C(CN1C(=O)CSc2ccccc21)NC1CCCC1	2.3*	15	/	/	0.8	-127
COc1cccc(-n2c(SCC(=O)NCc3ccco3)nnc2-c2c[nH]c3ccccc23)c1	0.4	66*	-8	10	0.3	59*
CC(Sc1n[nH]c(N)n1)c1nc2scc(-c3cccs3)c2c(=O)[nH]1 (stereo unspecified)	0.4	19	-2	2	0.8	59*
CC(C)CCN1C(=O)c2ccc(-c3nc4ccccc4c(=O)o3)cc2C1=O	0.7	15	2	0	0.8	27
CCN(CC)S(=O)(=O)c1ccc(C(=O)NCCCN=C2NS(=O)(=O)c3ccccc32)cc1	/	/	6	-3	/	/
COC(=O)C(NC(C)=O)(Nc1nc2c(C)cc(C)cc2s1)C(F)(F)F (stereo unspecified)	0	92*	3	-3	0.1	99*
Nc1cc(Cl)nc(N/N=C/c2ccccc2[N+](=O)[O-])n1	1.1	10	5	-4	0.9	-6
CCc1nc(SCc2nnc(-c3ccc(C)cc3)o2)c2c(C)c(C)sc2n1	/	/	-3	9	/	/
O=C(CSc1nc(-c2ccco2)cc(C(F)(F)F)n1)Nc1ccc(C(=O)N2CCCCC2)cc1	0.1	55*	76	-76	0.4	85*
O=C(Cn1c(C(F)(F)F)nc2ccccc21)c1ccc(Br)cc1	1	-11	1	1	1.1	-3
CCN(CC)S(=O)(=O)c1csc(C(=O)OCC(=O)c2ccccc2)c1	/	/	3	-2	/	/
CCN(CC)S(=O)(=O)c1ccc(C(=O)OC2CCCCC2CN(C)C)cc1 (stereo unspecified)	0.5	8	-8	9	0.9	50*
CC(C)(C)OC(=O)N1CCCC1C(=O)NC(Cc1ccccc1)C(=O)O (stereo unspecified)	1.3	-20	-13	12	1.2	-30
CCOC(=O)c1ccc2c(c1)nc(COc1ccc3ccccc3c1)n2CC	0.5	18	5	-4	0.8	48

Assay outcomes as filed in PubChem BioAssay.
